Bioassay records as filed in PubChem.
Fh CTSL1 inh: counter-screen for PFM18AAP inhibitors: inhibitors of F. hepatica cathepsin L1 | recombinant F. hepatica cathepsin L1, Z-Leu-Arg-MCA fluorescence | inhibition, % at 5.96 µM | actives 0.49% (n = 300,000) | AID 1906;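 active = inhibition above the mean of all tested compounds plus 3 SD, set per screening campaign, cut at about 17% in these data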
Rpn11 block: blocks the human proteasome subunit Rpn11. O00487. inhibition, % at 20 µM. actives 0.59% (n = 360,000). AID 588493. human 26S proteasome, Ub4-pepOG fluorescence polarization; 20S core pre-blocked with epoxomicin;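 active = inhibition at 20 µM, scaled to each plate's controls, above about 33%, limit read from the data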
HNF4A DNA FP: change in binding of human HNF4 alpha to DNA. HNF4a-FITC DNA binding, fluorescence polarization, 1 h. activity change, % at 10 µM. actives 0.3% (n = 360,000). AID 1224865; in the data active = activity change above about 30%, passing the limit was not always enough
Target sequence (P41235 whole entry, looked up): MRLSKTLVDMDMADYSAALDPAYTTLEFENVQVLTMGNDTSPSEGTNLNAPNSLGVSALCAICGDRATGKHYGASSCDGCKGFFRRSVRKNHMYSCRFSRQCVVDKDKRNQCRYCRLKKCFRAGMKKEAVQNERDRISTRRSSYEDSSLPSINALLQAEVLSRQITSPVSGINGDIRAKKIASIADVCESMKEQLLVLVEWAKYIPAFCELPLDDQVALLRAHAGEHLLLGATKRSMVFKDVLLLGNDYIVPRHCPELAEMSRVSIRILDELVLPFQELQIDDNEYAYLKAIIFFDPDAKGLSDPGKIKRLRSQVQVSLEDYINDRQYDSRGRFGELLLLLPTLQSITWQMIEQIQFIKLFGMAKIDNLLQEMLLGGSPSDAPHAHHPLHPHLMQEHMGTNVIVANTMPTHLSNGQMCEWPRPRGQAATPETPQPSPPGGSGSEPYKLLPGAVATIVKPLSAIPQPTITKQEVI
PHOSPHO1 inh: PHOSPHO1 (human) inhibition. Q8TCT1. recombinant PHOSPHO1, absorbance phosphatase assay. inhibition, % at 13.3 µM. actives 1.1% (n = 290,000); in the data active = inhibition above about 60%
TPT1 inhibitor: inhibitors of Candida albicans tRNA 2'-phosphotransferase TPT1 | recombinant caTPT1, FP RNA substrate dephosphorylation | inhibition, % at 5 µM | actives 0.81% (n = 300,000) | AID 1962;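 active = inhibition above the mean of all tested compounds plus 3 SD, set per screening campaign, cut at about 24% in these data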
CendR NRP1 mod: alters CendR peptide binding to human NRP-1 | AID 602438 | FAM-RPARPAR peptide binding to NRP-1, fluorescence polarization | actives 0.85% (n = 360,000) | inhibition, % at 25 µM;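 active = inhibition or corrected inhibition above about 18%, plus a signal ratio from 0.5 to 1.5, limit read from the data, passing the limit was not always enough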
Large screens that a line does not name were inactive. A selection: hits, their analogues and other compounds. The true share with any hit is near 3.3%.

Cc1ccc(Cn2c(C(C)Nc3nc(-c4ccc(Cl)c([N+](=O)[O-])c4)cs3)nc3cc(C(F)(F)F)ccc32)cc1 (centres undefined)	CendR NRP1 mod 34.8 (no result: PHOSPHO1 inh)
O=C(N/N=C/C=C/c1ccco1)c1ccncc1	none
Cc1cc(C)c(NC(=O)C2CC(=O)N(c3ccc4c(c3)OCCO4)C2)c(C)c1 (centres undefined)	none
CCOc1ccc(C(=O)NC(=S)Nc2cccc(NC(=O)c3ccco3)c2)cc1[N+](=O)[O-]	none
O=C(Nc1ccc(O)cc1)c1ccc(NC(=O)C2CCCO2)cc1 (centres undefined)	PHOSPHO1 inh 66 (no result: Fh CTSL1 inh, TPT1 inhibitor)
COC(=O)C1=C(C)NC(C)=C(C(=O)OC)C1c1ccc(-c2cc(Cl)ccc2Cl)o1	none
Cc1ccc(NC(=O)c2sc3ncn(CC(=O)N4CCN(c5ccccn5)CC4)c(=O)c3c2C)cc1F	none
C=CCN(C(=O)c1csnn1)C(C(=O)NCc1ccccc1)c1c(F)cccc1Cl (centres undefined)	CendR NRP1 mod 27
O=C(NCC(c1ccco1)N1CCCC1)c1ccccc1Sc1ccc(C(F)(F)F)cc1[N+](=O)[O-] (centres undefined)	Fh CTSL1 inh 20 (no result: PHOSPHO1 inh)
COC(C[C@@H]1O[C@H]1C(=O)COCc1ccccc1)OC	CendR NRP1 mod 28.2 (no result: PHOSPHO1 inh)
COC(=O)c1ccc(NC(=O)[C@H](C)NC(N)=O)cc1	none
COc1ccc(NC(=O)CS(=O)(=O)c2cn(CC(=O)N3CCOCC3)c3ccccc23)cc1	none
COC(=O)C(CCSC)NS(=O)(=O)c1ccc(Cl)cc1 (centres undefined)	none
COc1ccc(NC(=O)CN(C)C(=O)/C=C/c2cn(-c3ccccc3)nc2-c2ccc(C)cc2)cc1	Fh CTSL1 inh 20 (no result: PHOSPHO1 inh)
Cc1ccc2c(c1)C(N1CCCC1=O)CC(c1ccco1)N2 (centres undefined)	PHOSPHO1 inh 76
O=C(Nc1ccc(Cl)cc1)N(Cc1cccnc1)Cc1ccco1	none
Cc1cccc(OCc2nnc(SCC(=O)N(c3ccccc3)C3CCS(=O)(=O)C3)o2)c1 (centres undefined)	none (no result: Fh CTSL1 inh, PHOSPHO1 inh, TPT1 inhibitor)
COc1ccccc1N(C)S(=O)(=O)c1ccc(C(=O)Nc2cccc(Br)c2)cc1	CendR NRP1 mod 27 (no result: Fh CTSL1 inh, PHOSPHO1 inh, TPT1 inhibitor)
COc1ccc(OCC(=O)Nc2cccc(-c3nc4ccccc4o3)c2)cc1	none
CCn1cc(CN2CCN(Cc3ccsc3)C(CCO)C2)cn1 (centres undefined)	none
O=C(NC1CCCC1)c1cc(S(=O)(=O)N2CCCC2)ccc1Cl	none
O=C1OCCC1Sc1nnc(-c2ccc(Br)cc2)o1 (centres undefined)	none
CC(CN1CCCC1)OC(=O)c1ccc(Cl)cc1Cl (centres undefined)	none
O=C(NCCCn1ccnc1)/C(=C/c1ccc(Cl)cc1)NC(=O)c1ccccc1	none
NCCCC[C@H]1CNC(=O)C(=O)N1CC1CCCCC1	CendR NRP1 mod 18
Cc1cnc(C(=O)OCC(=O)Nc2ncc(Cl)cc2Cl)cn1	none (no result: Fh CTSL1 inh, PHOSPHO1 inh, TPT1 inhibitor)
Cc1ccccc1C(=O)NNC(=S)NC(=O)COc1ccccc1	PHOSPHO1 inh 97
N#Cc1c(NCCCO)nc(-c2ccco2)c2c1CCCC2	Fh CTSL1 inh 18
CCCCCCCCCCCCCCCC[n+]1ccccc1	Rpn11 block 80.8 (no result: Fh CTSL1 inh, PHOSPHO1 inh, TPT1 inhibitor)
COc1cc2c(cc1O)CC[n+]1cc3c(OC)c(OC)ccc3cc1-2	none
CS(=O)(=O)n1nc(-c2ccc(Cl)cc2)nc1N	none
COc1cc2nc(-c3cccs3)oc(=O)c2cc1OC	CendR NRP1 mod 27.0 (no result: PHOSPHO1 inh)
Cc1ccc(NC(=O)C(=O)NN=C2CCCC2)cc1C	none
CC1CC(C)(C)CC2(C1)NC(=O)N(CC(=O)N(Cc1ccccc1)c1ccccc1)C2=O (centres undefined)	none (no result: PHOSPHO1 inh)
S=c1[nH]nc(-c2ccccc2)o1	PHOSPHO1 inh 101.4
CCc1ccc(OC(=O)CN2C(=O)c3ccccc3C2=O)cc1	CendR NRP1 mod 26
CNC(=S)NNC(=O)c1ccccc1Cl	CendR NRP1 mod 25
CSc1ccc(CN2CCCC(N3CCN(c4ccccc4)CC3)C2)cc1 (centres undefined)	none
